Results filed as inconclusive are left out. Active and inactive are the calls of the source. Unless noted, calls follow the shape of the dose curve; as a rule, active = well fitted curve in the direction sought with a large enough effect in the repeat runs; inconclusive = weak or mixed curves; inactive = no such curve, though single readings can be large; an effect the other way counts as inactive or inconclusive.
Assays:
[1] = qHTS assay to identify small molecule antagonists of the vitamin D receptor (VDR) signaling pathway - cell viability counter screen (AID 743225); also: nearly all actives have a fitted effect of over 50% in size
Outline: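 Viability counter screen run in the same wells as the beta-lactamase reporter assay: HEK 293T VDR-UAS-bla cells, 16 h compound exposure at 37C with 3 nM (final) 1-alpha,25-dihydroxyvitamin D3. CellTiter-Glo luminescence, 30 min, room temperature.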

[2] = qHTS assay to identify small molecule agonists of the NFkB signaling pathway (AID 1159509; active = well fitted curve in the direction sought with a large enough effect in the signal ratio in the repeat runs, not every such curve was filed as active; the % refers to the signal ratio; also: series mostly up to about 61 µM)
Outline: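 NFkB-bla ME-180 cells carry a beta-lactamase reporter under an NF-kB response element. They were plated overnight, then exposed to compounds for 5 h at 37 C. Read-out is LiveBLAzer FRET after 1.5 hr at room temperature (405 nm excitation; 460/530 nm emission).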

[3] = qHTS assay to identify small molecule agonists of the NFkB signaling pathway - cell viability counter screen (AID 1159515; calls by dose curve; also: series mostly up to about 61 µM; nearly all actives have a fitted effect of over 55% in size)
Outline: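 NFkB-bla ME-180 cells, 2,000/well, were plated overnight at 37 C, 5% CO2, then exposed to compounds in DMSO for 5 hr. After the bla FRET read, CellTiter-Glo was added to the same wells; luminescence was read after 30 min at room temperature.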

[4] = qHTS assay to identify small molecule agonists of the endoplasmic reticulum stress response signaling pathway (AID 1159516; active = well fitted activation curve with a large enough effect in the signal ratio in the repeat runs, not every such curve was filed as active; the % refers to the signal ratio)
Outline: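 CellSensor ESRE-bla HeLa cells, carrying a beta-lactamase reporter driven by the ER stress response element, were plated overnight and exposed to compounds for 5 hr at 37 C. Reporter activity was read as FRET substrate fluorescence after 2 hr at room temperature.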

[5] = qHTS assay to identify small molecule agonists of the endoplasmic reticulum stress response signaling pathway - cell viability counter screen (AID 1159517; calls by dose curve; also: series mostly up to about 61 µM; nearly all actives have a fitted effect of over 50% in size)
Outline: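 HeLa cells carrying an ESRE-driven beta-lactamase reporter receive compound for 5 hr at 37 C. Cell viability is then gauged with CellTiter-Glo by luminescence, 30 min at room temperature.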

[6] = qHTS assay to identify small molecule antagonists of the retinoid-related orphan receptor gamma (ROR-gamma) signaling pathway - cell viability counter screen (AID 1159520); also: nearly all actives have a fitted effect of over 50% in size
Outline: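 Cytotoxicity was read from cellular ATP (CellTiter-Glo luminescence) after 16 hr at 37 C with 1 uM doxycycline induction. The inducer was added 2 hr after compound transfer to Tet-on ROR gamma CHO cells.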

[7] = biological target: Nuclear receptor ROR-gamma (Homo sapiens) (UniProt P51449); experiment: qHTS assay to identify small molecule antagonists of the retinoid-related orphan receptor gamma (ROR-gamma) signaling pathway (AID 1159521;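 also: CHO cells with doxycycline inducible ROR-gamma driving an RORE luciferase reporter; top concentration of the series differs between compounds; nearly all actives have a fitted effect of over 50% in size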)
Outline: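 Luminescence readout (ONE-Glo, 30 min RT) after 16 h doxycycline induction; loss of signal scored as antagonism. CHO cells with TET-inducible RORγ and RORE-LUC reporter; compounds added 2 h before 1 uM final doxycycline.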

[8] = qHTS assay to identify small molecule agonists of the AP-1 signaling pathway - cell viability counter screen (AID 1159525; calls by dose curve; also: nearly all actives have a fitted effect of over 55% in size)
Outline: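 Luminescent ATP readout (Cell Titer Glo, 30 min RT), normalised to DMSO and tetra n-octyl ammonium bromide controls. Cells were ME-180 AP-1-bla in 0.5% dialyzed FBS Opti-MEM, with a 5 h, 37 °C compound exposure.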

[9] = qHTS assay to identify small molecule agonists of the AP-1 signaling pathway (AID 1159526; calls by dose curve)
[10] = qHTS assay to identify small molecule agonists of the RXR signaling pathway - cell viability counter screen (AID 1159529)
Outline: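 Luminescence from CellTiter-Glo (30 min, RT) measured viability in the same wells as the beta-lactamase reporter readout. Cells: GeneBLAzer RXR-alpha HEK 293T, 2% charcoal-stripped FBS. Compound exposure 16 hr, 37 C.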

[11] = qHTS assay to identify small molecule antagonists of the retinoid acid receptor (RAR) signaling pathway - cell viability counter screen (AID 1159551); also: nearly all actives have a fitted effect of over 35% in size
Outline: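 C3RL4 cells were seeded overnight at 37 C, then treated with compounds plus 1 uM (final) retinol for 6 h at 37 C. Viability was read as ATP by CellTiter-Glo luminescence after 30 min at room temperature.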

[12] = qHTS assay to identify small molecule agonists of the vitamin D receptor (VDR) signaling pathway - cell viability counter screen (AID 743224)
Outline: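 VDR-bla cells were preincubated 4 h at 37C/5% CO2, then exposed to compounds for 16 h. After the 2 h room-temperature bla FRET read, CellTiter-Glo was added to the same wells and luminescence read after 30 min.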

[13] = biological target: Retinoic acid receptor RXR-alpha (Homo sapiens) (UniProt P19793); experiment: qHTS assay to identify small molecule agonists of the RXR signaling pathway (AID 1159527; calls by dose curve; also: nearly all actives have a fitted effect of over 35% in size)
Sequence of Retinoic acid receptor RXR-alpha (Homo sapiens) (P19793 whole entry, looked up): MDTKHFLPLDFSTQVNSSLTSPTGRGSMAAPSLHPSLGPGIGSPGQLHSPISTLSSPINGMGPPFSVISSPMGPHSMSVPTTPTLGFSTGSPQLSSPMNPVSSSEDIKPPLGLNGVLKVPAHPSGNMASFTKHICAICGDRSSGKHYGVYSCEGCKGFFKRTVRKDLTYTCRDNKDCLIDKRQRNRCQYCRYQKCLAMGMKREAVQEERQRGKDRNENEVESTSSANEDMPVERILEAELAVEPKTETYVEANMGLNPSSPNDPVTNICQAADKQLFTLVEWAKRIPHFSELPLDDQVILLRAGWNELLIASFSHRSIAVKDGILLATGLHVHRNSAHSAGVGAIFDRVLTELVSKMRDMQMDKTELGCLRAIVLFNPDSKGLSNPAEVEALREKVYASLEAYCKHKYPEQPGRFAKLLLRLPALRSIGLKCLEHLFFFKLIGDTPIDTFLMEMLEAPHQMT
Outline: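 Agonist mode; 9-cis retinoic acid positive control. HEK 293T UAS-bla reporter cells, 2% charcoal-stripped FBS, 16 hr compound exposure at 37 C/5% CO2. LiveBLAzer B/G FRET substrate 2 hr RT; ex 405, em 460/530 nm.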

[14] = qHTS assay to identify small molecule antagonists of the retinoic acid receptor (RAR) signaling pathway (AID 1159552; also: nearly all actives have a fitted effect of over 50% in size)
Outline: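 Luminescence from a RARE luciferase reporter in C3RL4 cells served as read-out. Cells received compounds together with 1 uM final retinol and incubated 6 hr at 37 C before detection reagent was added for 30 min at room temperature.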

[15] = qHTS assay to identify small molecule agonists of the retinoic acid receptor (RAR) signaling pathway (AID 1159553)
Outline: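 C3RL4 cells carrying a RARE luciferase reporter were plated overnight at 37 C, then exposed to compounds in DMSO for 6 hr at 37 C and 5% CO2. Luminescence was read 30 min after luciferase reagent addition at room temperature.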

[16] = qHTS assay to identify small molecule antagonists of the estrogen related receptor (ERR) signaling pathway - cell viability counter screen (AID 1224818);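 also: series mostly up to about 46 µM; viability measured after 17.5 h of compound exposure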
Outline: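 ERR reporter cells plated 6 h at 37 C/5% CO2, then compounds in DMSO pin-transferred and incubated 17.5 h at 37 C. Viability read as CellTiter-Fluor fluorescence after 30 min at 37 C.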

[17] = qHTS assay to identify small molecule antagonists of the estrogen related receptor signaling pathway with the pleiotropic PPARgamma coactivator (PGC) cell viability counter screen (AID 1224822; also: series mostly up to about 46 µM)
Outline: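 PGC/ERR cells were seeded at 2,000 cells/well, rested 6 h at 37 C/5% CO2, then given compounds in DMSO by pin tool and incubated 17.5 h at 37 C. Viability came from CellTiter-Fluor fluorescence after 30 min.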

Measured: Potency

COc1cc(C[C@@H](C)N)c(OC)cc1C
not listed: [12] | [13] | [14] | [15] | [16] | [17]
inactive: all other assays above

O=NN1CCCCC1
not listed: [13] | [14] | [15] | [16] | [17]
inactive: all other assays above

CN(C)CCc1ccc(O)cc1
not listed: [13] | [14] | [15] | [16] | [17]
inactive: all other assays above

O=NN1CCN(N=O)CC1
not listed: [13] | [14] | [15] | [16] | [17]
inactive: all other assays above

CCSC(=O)N(CC)C1CCCCC1
not listed: [13] | [14] | [15] | [16] | [17]
inactive: all other assays above

CCC1(c2ccccc2)C(=O)NC(=O)NC1=O
not listed: [13] | [14] | [15] | [16] | [17]
inactive: all other assays above

CCCCc1ccc(O)cc1
not listed: [9] | [16] | [17]
inactive: all other assays above

CCNc1nc(NC(C)C)nc(OC)n1
not listed: [12] | [13] | [14] | [15] | [16] | [17]
inactive: all other assays above

N#CC(O)c1ccccc1 (centres undefined)
not listed: [13] | [14] | [15] | [16] | [17]
inactive: all other assays above

CNC(=O)Oc1cccc(C(C)C)c1
not listed: [12] | [13] | [14] | [15] | [16] | [17]
inactive: all other assays above

CCCCOP(=O)(O)OCCCC
not listed: [12] | [13] | [14] | [15] | [16] | [17]
inactive: all other assays above

O=S(=O)(O)C(F)(F)C(F)(F)C(F)(F)C(F)(F)C(F)(F)C(F)(F)F
not listed: [13] | [14] | [15] | [16] | [17]
inactive: all other assays above

CN1CCC(O)(c2ccc(F)cc2)C(C(=O)c2ccc(F)cc2)C1 (centres undefined)
not listed: [12] | [13] | [14] | [15] | [16] | [17]
inactive: all other assays above

[Cl][Sn]([Cl])([Cl])[Cl]
not listed: [13] | [14] | [15] | [16] | [17]
inactive: all other assays above

ClCCCN1CCN(c2cccc(Cl)c2)CC1
not listed: [1] | [9] | [12] | [16] | [17]
inactive: all other assays above

N#Cc1c(Cl)cccc1Cl
not listed: [13] | [14] | [15] | [16] | [17]
inactive: all other assays above

CCC(C)n1c(=O)[nH]c(C)c(Br)c1=O (centres undefined)
not listed: [13] | [14] | [15] | [16] | [17]
inactive: all other assays above

COC(=O)C1=CCCN(C)C1
not listed: [9] | [14] | [15]
inactive: all other assays above

N#CCBr
not listed: [13] | [14] | [15] | [16] | [17]
inactive: all other assays above

CC(C=O)Cc1ccc2c(c1)OCO2 (centres undefined)
not listed: [1] | [9] | [16] | [17]
inactive: all other assays above

NC(=O)O
not listed: [13] | [14] | [15] | [16] | [17]
inactive: all other assays above

Cc1coc2c1CCC(C)C2 (centres undefined)
not listed: [13] | [14] | [15] | [16] | [17]
inactive: all other assays above

Source: PubChem BioAssay (Tox21)
